As a reminder, the AC50 is the midpoint of the concentration-response curve, whichever way the signal moves.

The results in this text go back to PubChem BioAssay (EPA / NIEHS).

Inconclusive results are not listed. Activity calls are given as the source filed them. Rule for the calls, unless noted: active = hit-call score of the fitted dose curve at least 0.9, where 1 is the maximum; inconclusive = response in the unintended direction; inactive = score below 0.9.

Test [1] in a line: ATG_TGFb_CIS: Attagene CIS-FACTORIAL HepG2 Assay for human Transforming Growth Factor (TGF) (AID 2282967; active = hit-call score of the fitted dose curve at least 0.9, where 1 is the maximum; inactive = score below 0.9). The conditions noted are these: HepG2 Attagene CIS TGFb reporter, mRNA transcription; actives raise or lower the signal. In short, it runs like this: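 HepG2 cells transiently transfected with cis-promoter-driven multiplexed reporter units; 24 h compound exposure. Reporter mRNA measured by RT-PCR, 6-FAM labeling, HpaI digestion and capillary electrophoresis; bidirectional fit versus DMSO baseline.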

Test [2] can be described thus: ATG_VDRE_CIS: Attagene CIS-FACTORIAL HepG2 Assay for human Vitamin D Receptor Element (VDRE) (AID 2282968; active = hit-call score of the fitted dose curve at least 0.9, where 1 is the maximum; inactive = score below 0.9). The settings on record: HepG2 VDRE cis-reporter transcription, actives raise or lower the signal. The procedure, abridged:
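In transiently transfected HepG2 liver cells, gain or loss of reporter mRNA after 24 h exposure is scored relative to DMSO, using fluorescence detection by capillary electrophoresis of RT-PCR products.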

For test [3], the target named is Nuclear receptor subfamily 1 group I member 3 (Homo sapiens) (UniProt Q14994). As to the kind of experiment: ATG_CAR_TRANS: Attagene TRANS-FACTORIAL HepG2 Assay for human Constitutive Androstane Receptor (CAR) (AID 2282969).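 Note: activators raise reporter mRNA above DMSO so AC50 marks induction.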 The conditions noted are these: HepG2 Attagene TRANS-FACTORIAL CAR reporter. The procedure, abridged: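 Readout is reporter mRNA induction, quantified by fluorescent primer extension and capillary electrophoresis after RT-PCR. Cells were HepG2 transiently carrying chimeric NR-Gal4 constructs with GAL4-UAS reporters, treated for 24 h; activity scored upward from DMSO.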
Nuclear receptor subfamily 1 group I member 3 (Homo sapiens), sequence (Q14994 whole entry, looked up, the tested form may be a part): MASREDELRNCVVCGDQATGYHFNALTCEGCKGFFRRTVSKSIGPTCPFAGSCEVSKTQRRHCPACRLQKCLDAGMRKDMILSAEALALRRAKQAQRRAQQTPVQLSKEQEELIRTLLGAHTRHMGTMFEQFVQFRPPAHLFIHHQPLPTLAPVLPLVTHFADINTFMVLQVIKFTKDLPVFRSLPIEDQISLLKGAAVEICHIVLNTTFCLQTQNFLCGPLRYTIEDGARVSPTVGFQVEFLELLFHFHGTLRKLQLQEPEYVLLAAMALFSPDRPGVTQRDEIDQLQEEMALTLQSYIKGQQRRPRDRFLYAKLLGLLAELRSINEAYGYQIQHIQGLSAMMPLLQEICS

For test [4], the target named is X-box-binding protein 1 (Homo sapiens) (UniProt P17861). Put plainly: ATG_Xbp1_CIS: Attagene CIS-FACTORIAL HepG2 Assay for human X-box Binding Protein 1 (XBP1) (AID 2282972; active = hit-call score of the fitted dose curve at least 0.9, where 1 is the maximum; inactive = score below 0.9). The settings on record: HepG2 XBP1 cis-element reporter, Attagene multiplex; actives raise or lower the signal. The procedure, abridged:
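HepG2 cells transiently transfected with multiple cis-element reporter units report endogenous TF activity; 24 h exposure, then reporter mRNA measured by RT-PCR, 6-FAM labelling, HpaI digestion and capillary electrophoresis. Bidirectional fitting versus DMSO.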

The target in test [5] is Androgen receptor (Homo sapiens) (UniProt P10275). Put plainly: ATG_AR_TRANS: Attagene TRANS-FACTORIAL HepG2 Assay for human Androgen Receptor (AR) (AID 2282973). The settings on record: HepG2 Attagene TRANS-FACTORIAL AR reporter transcription. The procedure, abridged:
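Readout is reporter transcript abundance, quantified by fluorescent RT-PCR products separated on capillary electrophoresis. Human HepG2 liver cells carried transiently transfected NR-Gal4 chimera plus GAL4-UAS reporter constructs and were dosed for 24 h; activity scored upward versus DMSO.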

A short description of test [6]: ATG_M_19_TRANS: Attagene TRANS-FACTORIAL HepG2 Assay for M19 Transcription Factor (Internal Marker) (AID 2282974). The settings on record: HepG2 Attagene TRANS-FACTORIAL M19 internal marker reporter. In short, it runs like this:
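24 h chemical exposure of transiently transfected HepG2 (MRTU library). RNA → oligo(dT) RT → PCR → 6-FAM labelling → HpaI cut → CE fluorescence. Positive-direction fit vs DMSO baseline; background internal-marker readout.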

The nature of test [7]: ATG_GAL4_TRANS: Attagene TRANS-FACTORIAL HepG2 Assay for GAL4 (Internal Marker) (AID 2282976). The conditions noted are these: HepG2 Attagene TRANS GAL4 internal marker reporter. The procedure, abridged: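 RT-PCR/capillary electrophoresis readout of reporter mRNA. HepG2, transient MRTU transfection (GAL4-UAS reporters), 24 h compound exposure. Background-control endpoint, positive direction vs DMSO baseline.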

The target of test [8] is Bile acid receptor (Homo sapiens) (UniProt Q96RI1). Put plainly: ATG_FXR_TRANS: Attagene TRANS-FACTORIAL HepG2 Assay for Farnesoid X Receptor (FXR) (AID 2282979).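 Note: hits raise reporter mRNA above DMSO so AC50 marks FXR activation.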 The settings on record: HepG2 Attagene TRANS FXR-GAL4 reporter transcription. In short, it runs like this:
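Read-out: fluorescent reporter transcripts quantified by capillary electrophoresis after RT-PCR of total RNA. Source cells were HepG2 transiently carrying chimeric NR-GAL4 plus GAL4-UAS reporter units, dosed 24 h. Activity fitted upward relative to DMSO baseline.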

In test [9] the target is Oxysterols receptor LXR-alpha (Homo sapiens) (UniProt Q13133). As to the kind of experiment: ATG_LXRa_TRANS: Attagene TRANS-FACTORIAL HepG2 Assay for human Liver X Receptor alpha (LXRa) (AID 2282980). The conditions noted are these: HepG2 Attagene TRANS reporter, LXRa transactivation. The procedure, abridged:
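Read-out: reporter transcript levels by RT-PCR plus capillary electrophoresis, fluorescence intensity. Transiently transfected HepG2, exogenous NR-GAL4 chimera, GAL4-UAS reporters; 24 h compound exposure. Activity = increase over DMSO negative control.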

The target of test [10] is Oxysterols receptor LXR-beta (Homo sapiens) (UniProt P55055). As to the kind of experiment: ATG_LXRb_TRANS: Attagene TRANS-FACTORIAL HepG2 Assay for human Liver X Receptor beta (LXRb) (AID 2282981). The settings on record: HepG2 Attagene TRANS GAL4-LXRb reporter, mRNA. The procedure, abridged:
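Cells: HepG2, transiently transfected with GAL4-UAS reporter units plus LXRb-Gal4 fusion. Treatment: 24 h. Detection: reporter mRNA by RT-PCR, 6-FAM labelling, HpaI digestion, capillary electrophoresis.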

Test [11] is described as follows: ATG_M_06_TRANS: Attagene TRANS-FACTORIAL HepG2 Assay for M06 Transcription Factor (Internal Marker) (AID 2282983). The conditions noted are these: HepG2 Attagene TRANS M06 internal marker reporter. The procedure, abridged:
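After a 24 h chemical treatment of transfected HepG2, RNA underwent DNase I treatment, reverse transcription and reporter-specific PCR; labelled, HpaI-digested products were sized by capillary electrophoresis. Signal increase relative to DMSO defined activity.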

The nature of test [12]: ATG_M_32_TRANS: Attagene TRANS-FACTORIAL HepG2 Assay for M32 Transcription Factor (Internal Marker) (AID 2282984).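 Note: transcript level of a background control reporter unit measured by RT-PCR and capillary electrophoresis.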 The settings on record: HepG2 Attagene TRANS M32 internal marker reporter. In short, it runs like this:
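Using transiently transfected HepG2 cells exposed to test chemicals for 24 h, reporter transcripts are converted to labelled cDNA fragments and quantified by capillary electrophoresis. DMSO defines the activity baseline.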

Test [13] addresses Nuclear receptor subfamily 4 group A member 2 (Homo sapiens) (UniProt P43354). As to the kind of experiment: ATG_NURR1_TRANS: Attagene TRANS-FACTORIAL HepG2 Assay for human Nuclear Receptor Related Protein 1 (NURR1) (AID 2282985). The settings on record: HepG2 Attagene TRANS reporter, mRNA readout. The procedure, abridged: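 Cells: HepG2, transiently transfected. Exposure: 24 h. Detection: fluorescence of labelled RT-PCR products separated by capillary electrophoresis; upward fit versus DMSO.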

For test [14], the target named is Transcriptional activator Myb (Homo sapiens) (UniProt P10242). Put plainly: ATG_Myb_CIS: Attagene CIS-FACTORIAL HepG2 Assay for human Myeloblastosis (Myb) Proto-Oncogene Transcription Factor (AID 2282986; active = hit-call score of the fitted dose curve at least 0.9, where 1 is the maximum; inactive = score below 0.9). The conditions noted are these: HepG2 Attagene CIS-FACTORIAL Myb reporter transcription; actives raise or lower the signal. In short, it runs like this:
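HepG2, transient MRTU transfection (cis-element promoters, endogenous TF activity), 24 h compound exposure. Readout: reporter mRNA via RT-PCR, 6-FAM labeling, HpaI digest, capillary electrophoresis. Gain/loss fit vs DMSO.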

In test [15] the target is Nuclear respiratory factor 1 (Homo sapiens) (UniProt Q16656). As to the kind of experiment: ATG_NRF1_CIS: Attagene CIS-FACTORIAL HepG2 Assay for human Nuclear Respiratory Factor 1 (NRF1) Orphan Gene (AID 2282987; active = hit-call score of the fitted dose curve at least 0.9, where 1 is the maximum; inactive = score below 0.9). The conditions noted are these: HepG2 NRF1 cis-element reporter, Attagene multiplex; actives raise or lower the signal. The procedure, abridged:
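Endogenous NRF1-driven reporter transcription measured in transiently transfected human HepG2 liver cells. Readout: reporter mRNA by RT-PCR and capillary electrophoresis with fluorescence detection, 24 h post-dosing. Gain or loss of signal fitted relative to DMSO baseline.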

The target of test [16] is Estrogen receptor (Homo sapiens) (UniProt P03372). Put plainly: ATG_ERa_TRANS: Attagene TRANS-FACTORIAL HepG2 Assay for human Estrogen Receptor alpha (ERa) (AID 2282970). The conditions noted are these: HepG2 Attagene TRANS ERa GAL4 reporter, mRNA. In short, it runs like this: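 After 24 h of compound treatment, RNA from HepG2 cells bearing transfected GAL4-UAS reporter constructs is converted to cDNA, amplified and fluorescently labelled. Capillary electrophoresis resolves the ERa-linked reporter; DMSO serves as negative control.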
Estrogen receptor (Homo sapiens), sequence (P03372 whole entry, looked up, the tested form may be a part): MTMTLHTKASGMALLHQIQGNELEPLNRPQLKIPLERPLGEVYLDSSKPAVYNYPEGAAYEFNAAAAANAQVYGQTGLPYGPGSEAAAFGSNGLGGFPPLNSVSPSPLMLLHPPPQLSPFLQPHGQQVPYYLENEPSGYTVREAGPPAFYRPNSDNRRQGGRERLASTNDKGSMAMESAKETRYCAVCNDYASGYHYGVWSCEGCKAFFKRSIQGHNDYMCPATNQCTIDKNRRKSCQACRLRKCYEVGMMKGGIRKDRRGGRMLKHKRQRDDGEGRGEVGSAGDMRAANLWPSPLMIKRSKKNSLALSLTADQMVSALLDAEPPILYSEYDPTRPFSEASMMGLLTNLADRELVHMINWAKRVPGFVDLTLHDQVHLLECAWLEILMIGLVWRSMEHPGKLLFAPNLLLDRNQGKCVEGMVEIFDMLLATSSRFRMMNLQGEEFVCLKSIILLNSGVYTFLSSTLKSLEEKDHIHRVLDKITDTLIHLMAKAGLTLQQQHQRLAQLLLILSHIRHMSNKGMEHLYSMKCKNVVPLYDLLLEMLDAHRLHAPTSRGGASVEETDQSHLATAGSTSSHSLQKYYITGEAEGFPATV

Test [17] concerns the target Glucocorticoid receptor (Homo sapiens) (UniProt P04150). Put plainly: ATG_GR_TRANS: Attagene TRANS-FACTORIAL HepG2 Assay for human Glucocorticoid Receptor (GR) (AID 2282978).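 Note: activators score as hits since higher reporter transcript over DMSO is fitted.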 The conditions noted are these: HepG2 Attagene TRANS GR reporter, mRNA transcription. In short, it runs like this: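 Transient MRTU transfection of HepG2 (GAL4-UAS reporters, exogenous NR-GAL4 chimeras), 24 h dosing. Readout: reporter transcript via RT-PCR + capillary electrophoresis fluorescence. Positive direction vs DMSO baseline.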

Test [18] has as its target Hepatocyte nuclear factor 4-alpha (Homo sapiens) (UniProt P41235). As to the kind of experiment: ATG_HNF4a_TRANS: Attagene TRANS-FACTORIAL HepG2 Assay for human Hepatocyte Nuclear Factor 4 alpha (HNF4a) (AID 2282982). The settings on record: HepG2 HNF4a transactivation reporter, mRNA readout. The procedure, abridged: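 Transfected HepG2 reporter cells are dosed for 24 h; reporter RNA is reverse-transcribed, amplified, fluorescently labelled and HpaI-digested before CE sizing. Positive-direction fit against DMSO.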

X-box-binding protein 1 (Homo sapiens), sequence (P17861 whole entry, looked up): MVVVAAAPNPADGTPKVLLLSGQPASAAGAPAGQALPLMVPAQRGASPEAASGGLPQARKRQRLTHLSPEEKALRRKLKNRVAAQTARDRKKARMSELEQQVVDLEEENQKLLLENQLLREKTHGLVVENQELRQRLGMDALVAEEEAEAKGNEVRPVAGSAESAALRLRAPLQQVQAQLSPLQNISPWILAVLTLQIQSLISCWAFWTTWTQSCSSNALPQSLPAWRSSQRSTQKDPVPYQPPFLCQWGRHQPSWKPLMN
Oxysterols receptor LXR-beta (Homo sapiens), sequence (P55055 whole entry, looked up, the tested form may be a part): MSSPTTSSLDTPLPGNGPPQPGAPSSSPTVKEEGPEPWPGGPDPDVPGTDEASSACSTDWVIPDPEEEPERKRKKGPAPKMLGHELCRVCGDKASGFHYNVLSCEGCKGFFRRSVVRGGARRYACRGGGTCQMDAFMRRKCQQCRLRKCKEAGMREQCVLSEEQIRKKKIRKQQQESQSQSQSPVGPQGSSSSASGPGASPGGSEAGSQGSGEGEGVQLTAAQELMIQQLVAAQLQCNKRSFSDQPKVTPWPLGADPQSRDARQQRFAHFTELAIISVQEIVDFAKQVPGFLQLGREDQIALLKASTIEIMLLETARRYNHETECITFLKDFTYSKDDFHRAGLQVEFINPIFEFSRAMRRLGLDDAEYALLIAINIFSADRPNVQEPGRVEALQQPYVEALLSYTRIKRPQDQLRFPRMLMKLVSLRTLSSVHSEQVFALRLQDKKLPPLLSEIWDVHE
Nuclear receptor subfamily 4 group A member 2 (Homo sapiens), sequence (P43354 whole entry, looked up): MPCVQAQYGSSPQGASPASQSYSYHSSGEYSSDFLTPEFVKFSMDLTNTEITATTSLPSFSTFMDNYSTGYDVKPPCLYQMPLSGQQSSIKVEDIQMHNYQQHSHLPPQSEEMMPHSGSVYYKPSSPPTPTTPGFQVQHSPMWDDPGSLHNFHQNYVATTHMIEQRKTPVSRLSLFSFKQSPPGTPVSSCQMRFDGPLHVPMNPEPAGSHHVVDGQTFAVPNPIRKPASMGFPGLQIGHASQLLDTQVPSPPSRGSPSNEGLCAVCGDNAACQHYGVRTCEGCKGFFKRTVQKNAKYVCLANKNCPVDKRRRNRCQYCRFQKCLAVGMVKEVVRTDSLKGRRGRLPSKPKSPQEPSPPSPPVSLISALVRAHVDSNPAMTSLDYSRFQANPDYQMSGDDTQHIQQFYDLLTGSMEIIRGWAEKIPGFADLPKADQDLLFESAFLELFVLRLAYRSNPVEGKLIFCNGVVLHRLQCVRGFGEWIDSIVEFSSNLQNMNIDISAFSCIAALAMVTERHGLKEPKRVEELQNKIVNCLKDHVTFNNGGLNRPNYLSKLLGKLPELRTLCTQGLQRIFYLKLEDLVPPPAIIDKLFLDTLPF
Oxysterols receptor LXR-alpha (Homo sapiens), sequence (Q13133 whole entry, looked up, the tested form may be a part): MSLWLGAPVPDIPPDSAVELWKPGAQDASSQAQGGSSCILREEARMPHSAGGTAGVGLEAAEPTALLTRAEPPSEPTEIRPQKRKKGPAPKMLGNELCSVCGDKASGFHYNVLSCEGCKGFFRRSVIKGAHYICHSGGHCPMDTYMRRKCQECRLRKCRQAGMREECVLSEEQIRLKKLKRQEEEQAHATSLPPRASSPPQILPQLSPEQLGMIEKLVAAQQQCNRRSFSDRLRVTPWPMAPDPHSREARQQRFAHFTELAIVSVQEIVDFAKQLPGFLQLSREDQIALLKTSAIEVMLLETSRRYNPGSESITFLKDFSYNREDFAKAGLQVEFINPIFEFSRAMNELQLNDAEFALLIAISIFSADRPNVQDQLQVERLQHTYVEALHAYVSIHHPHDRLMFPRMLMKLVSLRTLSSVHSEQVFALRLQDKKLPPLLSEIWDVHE
Bile acid receptor (Homo sapiens), sequence (Q96RI1 whole entry, looked up, the tested form may be a part): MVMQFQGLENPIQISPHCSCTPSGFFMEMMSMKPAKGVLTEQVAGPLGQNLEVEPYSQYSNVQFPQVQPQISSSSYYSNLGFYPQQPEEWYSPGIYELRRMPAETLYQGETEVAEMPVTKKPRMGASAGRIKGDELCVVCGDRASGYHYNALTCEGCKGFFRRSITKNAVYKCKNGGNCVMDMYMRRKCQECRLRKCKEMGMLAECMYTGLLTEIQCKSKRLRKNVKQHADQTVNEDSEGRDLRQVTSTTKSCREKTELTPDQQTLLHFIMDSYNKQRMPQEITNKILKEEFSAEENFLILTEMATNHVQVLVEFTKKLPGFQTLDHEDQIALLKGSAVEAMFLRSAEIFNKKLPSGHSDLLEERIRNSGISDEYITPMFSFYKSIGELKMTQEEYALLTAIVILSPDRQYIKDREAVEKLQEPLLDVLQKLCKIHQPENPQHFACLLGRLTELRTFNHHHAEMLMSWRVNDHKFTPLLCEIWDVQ
Nuclear respiratory factor 1 (Homo sapiens), sequence (Q16656 whole entry, looked up): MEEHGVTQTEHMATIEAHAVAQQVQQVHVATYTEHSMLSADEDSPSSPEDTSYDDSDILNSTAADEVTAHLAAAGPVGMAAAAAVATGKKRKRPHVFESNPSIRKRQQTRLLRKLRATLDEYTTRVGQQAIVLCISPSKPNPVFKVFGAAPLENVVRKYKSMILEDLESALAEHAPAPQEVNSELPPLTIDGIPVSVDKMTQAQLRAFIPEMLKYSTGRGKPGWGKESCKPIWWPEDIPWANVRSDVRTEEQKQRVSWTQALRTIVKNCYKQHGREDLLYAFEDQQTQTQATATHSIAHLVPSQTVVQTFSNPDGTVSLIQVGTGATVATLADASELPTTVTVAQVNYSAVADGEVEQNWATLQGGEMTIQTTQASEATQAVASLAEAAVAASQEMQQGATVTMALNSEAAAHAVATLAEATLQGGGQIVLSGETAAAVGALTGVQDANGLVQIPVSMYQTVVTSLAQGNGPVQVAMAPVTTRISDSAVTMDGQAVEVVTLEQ
Transcriptional activator Myb (Homo sapiens), sequence (P10242 whole entry, looked up): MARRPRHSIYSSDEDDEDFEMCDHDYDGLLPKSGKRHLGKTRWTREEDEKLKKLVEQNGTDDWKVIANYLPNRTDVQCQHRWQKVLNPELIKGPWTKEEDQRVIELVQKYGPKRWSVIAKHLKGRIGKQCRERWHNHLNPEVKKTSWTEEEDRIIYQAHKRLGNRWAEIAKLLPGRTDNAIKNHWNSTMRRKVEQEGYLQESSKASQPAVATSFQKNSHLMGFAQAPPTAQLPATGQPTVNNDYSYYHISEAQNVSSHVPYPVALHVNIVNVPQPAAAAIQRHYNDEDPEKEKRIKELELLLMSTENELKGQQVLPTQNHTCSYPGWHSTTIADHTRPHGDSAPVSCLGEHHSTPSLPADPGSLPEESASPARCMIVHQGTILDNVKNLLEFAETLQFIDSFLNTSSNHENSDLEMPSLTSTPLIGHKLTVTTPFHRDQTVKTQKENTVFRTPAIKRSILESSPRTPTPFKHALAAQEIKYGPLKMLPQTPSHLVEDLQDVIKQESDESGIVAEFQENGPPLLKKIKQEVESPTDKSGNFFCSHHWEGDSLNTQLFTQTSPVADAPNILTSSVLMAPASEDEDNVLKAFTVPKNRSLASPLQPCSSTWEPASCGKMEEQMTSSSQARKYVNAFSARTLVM
Hepatocyte nuclear factor 4-alpha (Homo sapiens), sequence (P41235 whole entry, looked up): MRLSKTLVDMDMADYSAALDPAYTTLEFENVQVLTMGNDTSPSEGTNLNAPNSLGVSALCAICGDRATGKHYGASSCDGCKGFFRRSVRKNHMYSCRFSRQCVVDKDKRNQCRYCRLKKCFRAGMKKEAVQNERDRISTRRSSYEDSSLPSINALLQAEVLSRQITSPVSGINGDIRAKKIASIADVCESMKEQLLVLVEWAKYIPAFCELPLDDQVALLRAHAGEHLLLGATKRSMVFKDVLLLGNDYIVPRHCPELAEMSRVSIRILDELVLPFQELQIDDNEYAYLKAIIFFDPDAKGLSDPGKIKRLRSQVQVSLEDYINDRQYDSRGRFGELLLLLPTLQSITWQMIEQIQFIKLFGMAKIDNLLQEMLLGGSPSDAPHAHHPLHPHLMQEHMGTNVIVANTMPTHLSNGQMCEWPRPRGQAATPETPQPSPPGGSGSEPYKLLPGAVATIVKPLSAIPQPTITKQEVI

For the molecule `CCOC(=O)Cc1ccccc1`, the molecule was classed as inactive in test [1], in [2], in [3], in test [4], in test [5] and in test [6]. The call in test [7], in test [8], in test [9], in [10], in test [11] and in [12] was inactive. Also, the molecule was called inactive in test [13], in test [14] and in [15].
Consider `CCCCN(CCCCO)N=O`, for which the call in test [1], in test [2], in test [3], in test [4], in test [7] and in test [17] was inactive. Also, the call in test [11], in [14] and in test [15] was inactive. Besides, the AC50 in test [16] is 8.41 µM (active).
For `O=S1OC[C@@H]2[C@H](CO1)[C@]1(Cl)C(Cl)=C(Cl)[C@@]2(Cl)C1(Cl)Cl` (stereo partly drawn), the call in [1], in [3], in test [17], in [8], in [11] and in test [14] was inactive. Further, the molecule was called inactive in [15]. Besides, the AC50 in test [2] was 6.07 µM (active); in test [16], 3.77 µM (active); in [4] it was 100 µM (active).
For the molecule `c1ccc2c(c1)Oc1ccccc1O2`, the outcome in [1], in [2], in [3], in [4], in test [11] and in [14] was inactive. The outcome in [15] was inactive.
Take `Cc1ccc2nc3sc(=O)sc3nc2c1`: the call in test [1], in [3], in test [16], in [8], in test [9] and in test [10] was inactive. Also, the molecule was classed as inactive in test [11], in [12] and in [13]. Moreover, the half-maximal activity concentration (AC50) in test [2] is 14.3 µM (active); in test [4] it was 6.96 µM (active); in test [14], 25 µM (active); in [15], 12.2 µM (active).
For `ClCc1ccccc1CCl`, the molecule was called inactive in [1], in test [3], in test [16], in [9], in [10] and in test [18]. The outcome in [11], in test [12], in [13], in [14] and in test [15] was inactive. Besides, the half-maximal activity concentration (AC50) in test [2] was 13.5 µM (active); in test [4], 12.6 µM (active).
